G9a block = inhibitors of human histone lysine methyltransferase G9a | Potency, µM (titrated, usually from 102 µM), actives largely listed as inhibitors | Q96KQ7 | G9a H3K9 monomethylation, AlphaScreen, 2 h | actives 8.8% (n = 350,000); also: nearly all actives have a fitted effect of over 75% in size
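Step 1: enzyme (final 20 nM) with compound, 15 min RT. Step 2: substrate peptide 500 nM and SAM 20 uM, 2 h RT. Step 3: anti-H3K9me1 antibody and AlphaScreen beads, 10 min, then plate read.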
GLS inh = inhibitors of human glutaminase (GLS). GLS enzymatic activity, qHTS titration. Potency, µM (titrated, usually from 45.5 µM), actives largely listed as inhibitors. actives 0.21% (n = 410,000). AID 624170
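Human kidney-isoform GLS in 45 mM KH2PO4 pH 8.2, 0.02% Tween-20, with compound, started with 1mM L-Glutamine (added stock). Glutamate oxidase/HRP/Amplex red coupled fluorescence read at start and after 30 min at RT.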
JMJD2A Tudor = blocks the human JMJD2A Tudor domain | O75164 | AlphaScreen JMJD2A-Tudor / H3K4me3 peptide binding | Potency, µM (highest dose often 114 µM), usual class: inhibitors | actives 4.4% (n = 390,000); also: nearly all actives have a fitted effect of over 50% in size
HP1b binding inh = HP1-beta chromodomain-methylated histone interaction inhibition; P83916; AlphaScreen HP1-beta / biotin-H3K9me3 peptide binding; Potency, µM (titrated, usually from 114 µM), hits mostly inhibitors; actives 0.56% (n = 390,000); AID 540317; also: nearly all actives have a fitted effect of over 70% in size
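AlphaScreen: HP1-beta (50 nM) preformed 30 min with biotin-H3(1-18)K9me3 peptide (50 nM) in PBS pH 7.4, 0.01% Tween-20. Compound added for 30 min at RT, then streptavidin donor/nickel chelate acceptor beads (10 ug/mL) for 30 min.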
BAZ2B block = inhibitors of human BAZ2B bromodomain. AlphaScreen BAZ2B-H3K14Ac peptide displacement. Potency, µM (doses to about 114 µM), hits mostly inhibitors. AID 504333. actives 4.4% (n = 360,000); also: nearly all actives have a fitted effect of over 60% in size
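AlphaScreen displacement of biotin-H3(5-23)K14Ac peptide (50 nM final) from BAZ2B (50 nM final) in PBS pH 7.4, 0.01% Tween-20; complex preformed 30 min RT, then compounds (top 110 uM) 30 min RT, beads 20 min dark.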
Of the large screens only hits and unclear results are named; the others gave an inactive call. Most compounds without a hit are left out; they make up all but 10% or so of the library. Calls follow the shape of the dose curve; as a rule, active = well fitted curve in the direction sought with a large enough effect; inconclusive = small, poorly fitted or top-dose-only effect, or another doubt; inactive = no such curve, though single readings can be large; an effect the other way counts as inactive or inconclusive.

O=C1NN(c2ccccc2)C(=O)C1=Cc1ccccc1O	none (no result: G9a block, JMJD2A Tudor, HP1b binding inh, BAZ2B block)
CCCOc1ccc(-c2nc(C#N)c(N3CCN(CC)CC3)o2)cc1	G9a block inconclusive, JMJD2A Tudor inconclusive, HP1b binding inh 50.1µM, BAZ2B block 39.8µM
CCN(CC)c1ccc(/C=C2\NC(=O)NC2=O)cc1	none
COc1ccccc1NC(=S)NC(=O)CCCOc1ccc(Cl)cc1Cl	none
Cc1cccc(C)c1NC(=O)N1CCN(C2CCCCC2)CC1	none
CCCCN1CC(N2CCN(CCN(C)C)CC2)CS1(=O)=O (stereo not given)	none (no result: G9a block, JMJD2A Tudor, HP1b binding inh, BAZ2B block)
Cc1ccc(C2C=C(c3ccccc3OC(F)F)Nc3ncnn32)cc1 (stereo not given)	G9a block inconclusive
CC(C)N1C(=O)C(Cc2nc3ccccc3c(=O)n2-c2ccccc2)c2ccccc21 (stereo not given)	BAZ2B block inconclusive (no result: G9a block)
Fc1cccc(-c2n[nH]c(=S)n2-c2ccccc2)c1	JMJD2A Tudor 7.9µM
O=C(NCc1ccc(F)cc1)c1cccc2c1C(=O)c1ccc(N3CCOCC3)cc1S2(=O)=O	JMJD2A Tudor 79.4µM
Nc1n[nH]c(N)c1N=Nc1ccc(Cl)cc1Cl	G9a block inconclusive, JMJD2A Tudor 32µM, BAZ2B block 32µM
O=C(O)CCN1c2cccc3cccc(c23)S1(=O)=O	none
Cc1ccc(N2C(=O)C(F)(F)C2c2ccccc2)cc1 (stereo not given)	none
Cn1c(CCc2ccccc2)n[nH]c1=S	G9a block inconclusive, JMJD2A Tudor 28µM
COc1ccc(C)cc1NC(=O)NC1CCN(Cc2ccccc2)CC1	G9a block 14.1µM
CC1=Nc2ccccc2/C1=C\c1nc(-c2ccccc2)oc1O	G9a block inconclusive, JMJD2A Tudor inconclusive, BAZ2B block inconclusive
COCCn1c(NC(=S)NC(=O)C23CC4CC(CC(C4)C2)C3)cc(=O)[nH]c1=O	none
COCCCNCCCCOc1ccccc1-c1ccccc1	G9a block 14.1µM, JMJD2A Tudor 79.4µM, HP1b binding inh inconclusive, BAZ2B block 70.8µM
O=C(NC(CO)(CO)CO)c1coc(=O)c(Br)c1	none
Cn1cc(/C=N/NC(=O)COc2ccccc2[N+](=O)[O-])c2ccccc21	none
COc1ccc(NC(=O)/C(Cl)=C(/Cl)S(=O)(=O)Cc2ccc(C)cc2)cn1	G9a block 45µM
COc1ccc(/C=N/NC(=O)c2nnn(-c3nonc3N)c2-c2cccs2)cc1OC	BAZ2B block 56µM
O=C(COc1ccc(Br)cc1)NCCCn1ccnc1	BAZ2B block 56µM
O=C(c1ccc(Cl)cc1Cl)N1CCC(c2nc3c(nnn3Cc3ccco3)c(=O)[nH]2)CC1	G9a block 45µM
CC(CCc1ccccc1)NC(=O)COC(=O)c1cccn1C (stereo not given)	none
Cc1ccc(S(=O)(=O)N/N=c2\sc3ccccc3n2C)cc1	G9a block 0.79µM
COc1ccccc1N=Nc1ccc(O)c2ncccc12	G9a block 45µM, JMJD2A Tudor 45µM, HP1b binding inh 10µM, BAZ2B block 20µM
CCS(=O)(=O)c1ccc(N=Nc2ccc(O)c3ncccc23)c(OC)c1	G9a block 7.1µM, JMJD2A Tudor 20µM, HP1b binding inh 50µM, BAZ2B block 5.6µM
Fc1ccc(-c2cc3ncc4c(n3n2)-c2cc(Cl)ccc2OC4)cc1	none
COCc1cc(=O)[nH]c(/N=C(\N)Nc2cccc(Cl)c2)n1	G9a block 18µM
CN(C)c1ccc(-c2sc(Nc3ccccc3)n[n+]2-c2ccc(F)cc2)cc1	JMJD2A Tudor inconclusive (no result: G9a block)
O=C(NC(=S)Nc1ccccc1C(=O)O)c1cncc(Br)c1	G9a block 2µM, JMJD2A Tudor inconclusive, HP1b binding inh inconclusive
O=C(c1ccccc1)c1ccc(OCCCN2CCCCC2)cc1	G9a block 8.9µM, JMJD2A Tudor 7.9µM, BAZ2B block 32µM
O=C(c1ccccc1)N1CCN(c2ccc([N+](=O)[O-])cc2-n2cccc2)CC1	JMJD2A Tudor inconclusive, BAZ2B block 28µM (no result: G9a block)
Nc1nc(N)c(S(=O)(=O)c2ccccc2)c(Nc2ccc(F)cc2)n1	none
CCC(=O)Nc1ccc(C(=O)COC(=O)C(CCSC)NC(=O)COc2ccccc2)cc1 (stereo not given)	none

Screening results: PubChem BioAssay, National Center for Advancing Translational Sciences (NCATS)
